Screens (PubChem BioAssay)
KAT2A inh – inhibitors of human GCN5L2 histone acetyltransferase; Q92830; actives 0.21% (n = 390,000); GCN5L2 HAT assay, ThioGlo1 CoA-SH fluorescence; AID 504327; Potency, µM (doses to about 58.9 µM), actives largely listed as inhibitors
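GCN5L2 (20nM final) in 50mM HEPES, 0.1mM EDTA pH 7.5, 0.01% Tween-20 was preincubated 15 min at room temperature with compound, then given ThioGlo1 (50uM), H3(1-25) peptide (75uM) and acetyl-CoA (70uM); CoA-thiol fluorescence (Ex340/Em540) was read at 0 and 20 min.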
TrxR1 substrate – is turned over as a substrate by rat TrxR1. Potency, µM (titrated, usually from 114 µM). actives 0.01% (n = 390,000). AID 588456. O89049. purified TrxR1 substrate turnover, NADPH consumption readout; further: nearly all actives have a fitted effect of over 50% in size
Target sequence (O89049 whole entry, looked up): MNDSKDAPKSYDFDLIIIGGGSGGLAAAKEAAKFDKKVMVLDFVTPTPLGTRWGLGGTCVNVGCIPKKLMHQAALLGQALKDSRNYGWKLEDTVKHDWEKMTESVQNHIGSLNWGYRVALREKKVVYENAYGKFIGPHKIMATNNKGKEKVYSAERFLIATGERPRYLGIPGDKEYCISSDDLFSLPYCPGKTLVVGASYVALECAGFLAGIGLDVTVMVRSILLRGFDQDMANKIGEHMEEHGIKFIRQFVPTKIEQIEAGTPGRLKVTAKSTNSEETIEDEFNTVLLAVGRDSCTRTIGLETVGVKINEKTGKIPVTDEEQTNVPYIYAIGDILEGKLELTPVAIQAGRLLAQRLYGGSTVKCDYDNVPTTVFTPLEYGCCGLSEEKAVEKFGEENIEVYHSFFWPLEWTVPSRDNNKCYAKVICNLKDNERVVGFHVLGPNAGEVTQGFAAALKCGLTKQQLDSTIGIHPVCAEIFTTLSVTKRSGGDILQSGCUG
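Rat TrxR1, dispensed at 90 nM, was prereduced with 400 uM NADPH (final) for 5 min at ~22 deg C, then incubated with compound 15 min before 400 uM selenite. A first-read NADPH fluorescence drop versus no-compound background flagged substrates.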
GALK inh – galactokinase (human) inhibition; P51570; Purified GALK, Kinase-Glo residual ATP luminescence; Potency, µM (top dose mostly 57.5 µM), hits mostly inhibitors; actives 0.007% (n = 270,000); AID 1868
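Quantitative HTS: GALK 5 nM, ATP 35 uM, galactose 100 uM, 1 h room temperature, then luciferase-based ATP detection.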
rTrxR1 inhibitor – rat TrxR1 inhibition. actives 1% (n = 390,000). recombinant rTrxR1, NADPH fluorescence consumption, selenite substrate. Potency, µM (series often up to 114 µM), actives largely listed as inhibitors. O89049; further: nearly all actives have a fitted effect of over 65% in size
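Rat TrxR1 (90 nM in the dispensed reagent) was pre-reduced with 400 uM NADPH for 5 min at room temperature, then incubated with compound for 15 min. After 400 uM selenite was added, NADPH fluorescence (Ex 340/Em 450 nm) was followed for 8 min.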
Giardia killer – Giardia lamblia killing; Giardia lamblia trophozoite viability; activity change, % at 7.66 µM, hits read low; actives 0.15% (n = 340,000); AID 540267; in the data active means activity change below about -80%; inconclusive means between about -30% and that limit;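 further: parasites exposed to compound for two days anaerobically before the ATP read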
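Each well holds 100 Giardia trophozoites and compound. After two days (48 hrs) at 37 deg C in anaerobic conditions, ATP is quantified by luminescence.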
Pin1 inh – blocks the human prolyl isomerase Pin1. Pin1 FP peptide displacement, HiFluor488, 10 min. actives 0.009% (n = 390,000). Potency, µM (doses to about 115 µM), usual class: inhibitors. AID 504891. Q13526; active means well fitted inhibition curve with a large enough effect in the polarisation, with a control signal flat, not every such curve was filed as active; inconclusive means small, poorly fitted or top-dose-only effect, or effect the other way, or a change in a side signal; inactive means no such curve, though single readings can be large or run the other way; the % refers to the polarisation
Hits are given with their value; – = inactive; ? = inconclusive; · = no result given; [ ] = another dose, or the depositor's remark. Sampled rows, rich in hits. Any-hit rate of the full collection: about 1.3%. Unless noted, the call rests on the fitted dose curve; in most records, active means well fitted curve in the direction sought with a large enough effect; inconclusive means small, poorly fitted or top-dose-only effect, or another doubt; inactive means no such curve, though single readings can be large; an effect the other way counts as inactive or inconclusive.

SMILES	KAT2A inh	TrxR1 substrate	GALK inh	rTrxR1 inhibitor	Giardia killer	Pin1 inh
Cc1cc(N)ccc1N1CCCC1	?	–	–	13µM	–	?
Cc1ccc(/C(C#N)=C\c2ccc(N3CCOCC3)o2)cc1	–	–	–	2.24µM	–	?
O=[N+]([O-])c1cc(S(=O)(=O)NCCN2CCOCC2)ccc1Sc1nnnn1-c1ccccc1	–	–	–	20µM	–	–
O=c1cc(-c2ccccc2)[nH]n1-c1ccccc1	·	–	·	–	–	–
O=C(/C=C/c1ccccc1)N1CCN(Cc2cc(=O)n3nc(-c4ccccc4Cl)sc3n2)CC1	–	–	·	–	·	–
COc1ccccc1NC(=O)CSc1nnc(CCC(=O)Nc2ccccc2F)n1C	35µM	–	–	–	–	–
CCc1ccc(-c2nc(CS(=O)CC(=O)NCCCN3CCOCC3)c(C)o2)cc1 (stereo not given)	–	–	–	20µM	–	–
CC(=O)CC[N+](C)(C)C	·	–	·	2.2µM	–	–
CC(C)[C@H](NC(=O)c1ccccc1)C(=O)NC1=NCCS1	–	–	·	–	–	–
CCOc1ccc(-c2nnc(SCC(=O)Nc3cccc(C#N)c3)o2)cc1	–	–	·	35µM	·	–
CCOc1ccccc1N/C(=C(/C(Cl)=C(Cl)Cl)[N+](=O)[O-])n1cncn1	–	–	–	22µM	–	–
CC(C)(C)OC(=O)N1CCCC1C(=O)NC1COC2CC(n3cc(F)c(=O)[nH]c3=O)OC12 (stereo not given)	·	–	·	–	–	–
COc1ccccc1C1=NC(c2ccccc2)CN1c1ccccc1 (stereo not given)	–	–	–	22µM	–	–
CCN(CC)C(=O)COC(=O)c1cc(-c2ccc(OC)cc2)nc2ccccc12	–	–	–	–	–	–
OC(CN1CCN(C(c2ccccc2)c2ccccc2)CC1)c1ccc(Br)cc1 (stereo not given)	–	–	–	–	–	–
COc1ccc(OC)c(NC(=O)c2c(NCc3ccc(N(C)C)cc3)sc3c2CCCC3)c1	–	–	·	–	·	–
COc1ccc(C(Nc2ccccn2)c2oc(CO)cc(=O)c2O)cc1 (stereo not given)	–	–	–	8.9µM	–	–
O=C1C=CC(=O)N1c1cccc(-c2ccccc2)c1	–	–	–	2.5µM	–	–
COc1ccccc1-n1c(SCC(=O)NC(C)(C)C)nnc1-c1ccco1	–	–	–	8.9µM	–	–
Cc1ccc(NS(=O)(=O)c2ccc(-c3ccccc3)cc2)cc1C	·	·	·	·	·	–
COc1ccc(-c2ccc3c(N)c(C(=O)NCc4ccc(Cl)cc4)sc3n2)cc1	20µM	–	·	–	·	?
O=C(COc1cccnc1[N+](=O)[O-])Nc1c(Cl)cccc1Cl	–	–[2.29 µM]	·	–[2.29 µM]	?	–
O=C(Oc1oc(-c2ccco2)nc1C=Nc1ccccc1)c1ccoc1	–	–	–	3.55µM	–	–
CC(C)Cn1cnc2c(Sc3c([N+](=O)[O-])ncn3C)nc(N)nc21	·	–	·	2µM	–	–
O=C(CSc1nc2c([nH]c3ccccc32)c(=O)n1-c1ccccc1)Nc1ccc2c(c1)OCCO2	–	–	·	–	·	–
SMILES	KAT2A inh	TrxR1 substrate	GALK inh	rTrxR1 inhibitor	Giardia killer	Pin1 inh
CCc1c(C)sc(NC(=O)c2noc(C)c2[N+](=O)[O-])c1C#N	–	–	–	13µM	–	–
COc1ccccc1-n1c(SCC(=O)N(C)C)nnc1-c1ccco1	·	–	·	–	–	–
COC(=O)CC1C(=O)NC2CCCCC2N1C(=O)CCl (stereo not given)	–	–	–	20µM	–	–
O=C(Nc1ccccc1Cl)c1ccc([N+](=O)[O-])o1	–	–	–	–	-83	–
COc1ccc(C(=O)Nc2ccccc2-c2nc3ccccc3s2)c(OC)c1	–	–	·	–	·	?
CC(C)CN(CCCNC(=O)CN1C(=O)COc2ccc(S(=O)(=O)N3CCCC3)cc21)CC(C)C	–	–	–	–	–	–
FC(F)(F)c1cc(-c2ccccc2)nc(N2CCCCCC2)n1	–	–	–	–	–	–
CCOC(=O)c1cc(C#N)c(=S)[nH]c1C	–	–	–	7.94µM	–	?
